PfHsp90 set2: reduces growth (ATP signal) of yeast expressing P. falciparum Hsp90; S. cerevisiae expressing PfHsp90, BacTiter-Glo ATP, 48 h; yeast lacking PDR1 and PDR3 efflux regulators; inhibition, % at 9.4 µM; 0.32% of 310,000 active;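 active = every replicate shows inhibition above about 80%, whatever the replicate mean, limit read from the data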;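 also: 0% = DMSO neutral controls and 100% = 20 µM radicicol positive controls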
NALP3 yeast inh: NALP3 inhibition in yeast | Yeast reconstituted NLRP3/ASC/caspase-1, beta-gal luminescence, 24 h | inhibition, % at 10 µM | 0.39% of 330,000 active | AID 2825;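 active = inhibition of 50% or more; inactive = inhibition below 50%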;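 also: plate controls were induced DMSO wells for no effect and uninduced yeast grown without galactose for full effect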
tim23-1 inh: growth inhibitors of tim23-1 mutant yeast; S. cerevisiae tim23-1 growth, BacTiter-Glo luminescence, 24 h; inhibition, % at 20 µM; 1.3% of 330,000 active;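 active = growth inhibition of the mutant yeast at or above 50%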;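 also: temperature-sensitive mutant grown at 25 °C; plate controls were DMSO-treated mutant yeast for no effect and medium wells lacking yeast for full effect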
SKKanGAS inh: inhibitors of SKKanGAS S. pyogenes growth in kanamycin (SK-promoter or general growth effect) | AID 1662 | 1.3% of 300,000 active | BacTiter-Glo, 6 h | inhibition, % at 7.5 µM;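 active = mean replicate score, as percent of positive control median, at least 50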;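 also: strain carries kanamycin resistance gene driven by streptokinase promoter and grows in 40 µg/ml kanamycin; loss of luminescence reflects streptokinase promoter inhibition or plain growth inhibition; 0% = median of DMSO wells and 100% = positive control at its reference dose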
tim10-1 inh: tim10-1 yeast growth inhibition; AID 463190; S. cerevisiae tim10-1 ts strain growth, BacTiter-Glo, 24 h; inhibition, % at 20 µM; 2.2% of 330,000 active;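 active = inhibition of at least 40%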;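 also: mutant grown at 25 °C; 0% = DMSO wells with yeast and 100% = wells holding no yeast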
TIM10 inh: TIM10 yeast growth inhibition. S. cerevisiae TIM10 strain growth, BacTiter-Glo luminescence, 24 h. inhibition, % at 10 µM. 1.4% of 330,000 active. AID 463195;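 active = inhibition of 40% or more at the single tested concentration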;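 also: wild-type TIM10 isogenic control strain grown at permissive 25 °C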
tim10-1 conf: tim10-1 yeast growth inhibition, confirmed; inhibition, % at 20 µM; AID 463213; shares compounds with tim10-1 inh; S. cerevisiae tim10-1 ts strain growth, BacTiter-Glo, 24 h; 56% of 7,400 active;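 active = inhibition of yeast growth at or above a set limit in either of two repeat tests at 20 µM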;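 also: tim10-1 mutant grown at permissive 25 °C to find synthetic lethal compounds; 0% = DMSO yeast wells and 100% = medium wells without yeast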
TIM10 conf: confirmation of TIM10 yeast growth inhibitors. shares compounds with TIM10 inh. S. cerevisiae tim10 strain growth, BacTiter-Glo luminescence, 24 h. inhibition, % at 10 µM. 63% of 4,600 active;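 active = inhibition of yeast growth at or above a set limit in either of two replicates at 10 µM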;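 also: this counterscreen used the strain with wild-type TIM10; 0% = yeast with DMSO and 100% = medium wells lacking yeast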
tim23-1 confirm: tim23-1 yeast growth inhibition, confirmed. shares compounds with tim23-1 inh. S. cerevisiae tim23-1 growth, BacTiter-Glo luminescence, 24 h. inhibition, % at 20 µM. 83% of 4,400 active;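 active = inhibition above about 39% in either of two replicate wells at 20 µM, limit read from the data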;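 also: temperature-sensitive tim23-1 mutant grown at 25 °C; 0% = DMSO wells with yeast and 100% = medium wells without yeast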
Starred values were filed as active, the others as inactive; nt = no result shown. In the library only some 4.6% were active in any assay of this set; here they are far more common.

SMILES	PfHsp90 set2	NALP3 yeast inh	tim23-1 inh	SKKanGAS inh	tim10-1 inh	TIM10 inh	tim10-1 conf	TIM10 conf	tim23-1 confirm
CCCCCOc1ccc(C)cc1CN(CCCl)CCCl	-3	-8	16	-8	2	-13	nt	nt	nt
CC1(C)C2SCC(=O)N2CCN1CC(=O)NN (stereo not given)	-9	12	14	4	-1	11	nt	nt	nt
N#CC(C#N)=Cc1ccc(N2CCCC2)cc1	7	42	10	-1	41*	-2	17	nt	nt
C[C@]12CCC3[C@@H](CCC4=CC(=O)CC[C@@]43CO)C1CCC2=O (stereo not given in full)	-3	1	12	0	5	-14	nt	nt	nt
N=C(N)c1c(O)n(C2CCCCC2)c(=O)n(C2CCCCC2)c1=O	-4	0	66*	13	54*	15	33*	nt	52*
CCN(CC)C(=O)c1ccc(NC(=O)Nc2ccccc2F)cc1	66	5	66*	71*	56*	42*	68*	40*	64*
O=C1NC(=O)N(c2ccccc2)C(=O)/C1=C\c1ccc([N+](=O)[O-])s1	nt	11	68*	-4	66*	85*	76*	26	76*
Cc1nc2ccccc2c(=O)n1/N=C/c1cc(Br)cc(Br)c1O	-16	12	83*	99*	39	73*	nt	25	89*
C[C@]12CCC3C(CC[C@H]4C[C@@H](O)CC[C@]34C)C1CC[C@@H]2N (stereo not given in full)	18	36	13	nt	-24	2	nt	nt	nt
O=C(Nc1nccs1)c1c(O)c2c(n(Cc3ccco3)c1=O)CCCC2	-16	17	37	55*	12	15	nt	nt	nt
Cc1sc2ncn(CC(=O)NCCCC(=O)N3CCC4(CC3)OCCO4)c(=O)c2c1C	3	10	17	nt	8	-8	nt	nt	nt
O=c1c2ccccc2nc(/C=C/c2ccc(O)cc2)n1-c1ccccc1O	7	-1	31	35	14	4	nt	nt	nt
NCCCCCC(=O)OC1N=C(c2ccccc2Cl)c2cc(Br)ccc2NC1=O (stereo not given)	6	39	14	-7	-6	10	nt	nt	nt
COP(=O)(/C=C(\Cl)c1ccccc1)/C=C(\Cl)c1ccccc1	15	8	23	14	24	22	nt	nt	nt
CN(C)C(=O)Oc1ccc2c(c1)O/C(=C\c1cccc(Cl)c1)C2=O	-4	14	36	6	41*	23	32*	nt	nt
COc1cccc(C2(O)CCN(CC(=O)Nc3nc(C)cs3)CC2)c1	-18	9	9	-14	-2	-6	nt	nt	nt
Cc1ccc(-c2nn(Cc3ccccc3)cc2C(=O)O)cc1	16	-4	2	-2	-9	-17	nt	nt	nt
CC(C)Oc1cc(-n2c(=S)[nH]c3ccccc3c2=O)c(Cl)cc1Cl	-65	12	53*	1	45*	45*	24	42*	52*
O=S(=O)(NC1CCCCCCC1)OCC(Cl)(Cl)Cl	nt	40	50*	6	27	26	nt	nt	59*
O=C(N/N=C/c1c(O)n(C2CCCCC2)c(=S)[nH]c1=O)c1ccccc1O	10	26	24	55*	53*	-3	4	nt	nt
COCCCn1c(N)c(C(=O)OC(C)COC)c2nc3ccccc3nc21 (stereo not given)	-18	3	20	4	-2	4	nt	nt	nt
O=C(Nc1ccc(C(F)(F)F)cc1)c1cccn(Cc2ccc3c(c2)OC(F)(F)O3)c1=O	0	14	12	13	46*	33	21	nt	nt

High-throughput results (PubChem BioAssay)
